# According to PubChem BioAssay (Tox21):
# Unmarked numbers belong to inactive results. Records with an inconclusive call do not appear. Entries that show only a call come without a potency. Activity calls are given as the source filed them. Unless noted, the call rests on the fitted dose curve; in most records, active means well fitted curve in the direction sought with a large enough effect in the repeat runs; inconclusive means weak or mixed curves; inactive means no such curve, though single readings can be large; an effect the other way counts as inactive or inconclusive.
# Experiment: qHTS assay for small molecule disruptors of the mitochondrial membrane potential - cell viability (AID 720634; calls by dose curve;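 further: human HepG2 liver cancer cells; nearly all actives have a fitted effect of over 20% in size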)
# Settings: HepG2 viability, ATP luminescence (CellTiter-Glo), 1 h; series mostly up to 83.2 µM
# Procedure, shortened: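 Human hepatoma HepG2 cells were treated for 1 hr with test chemicals, then given m-MPI dye and CellTiter-Glo. Cell viability reflects luminescence proportional to cellular ATP.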
row,Compound,outcome
1,CC/C=C/CCCCCCCCCCOC(C)=O,inactive
2,Cc1ccc(Br)cc1,inactive
3,C=CCON/C(CCC)=C1\C(=O)CC(C)(C)C(C(=O)OC)=C1O,inactive
4,C[Si](C)(C)O[Si](O)(O)O,inactive
5,O=C(CCBr)N1CCN(C(=O)CCBr)CC1,inactive
6,Cc1ccccc1OCC(=O)O,inactive
7,CC/C=C\CCCCCCCCCCOC(C)=O,inactive
8,CC1(C)S[C@@H]2[C@H](NC(=O)Cc3ccccc3)C(=O)N2[C@H]1C(=O)O (tested in a mixture with another compound),inactive
9,CC1=C(O)C(=O)CO1,inactive
10,CC(C)C(C)C,inactive
11,O=C(O)Cc1c(Cl)ccc(Cl)c1Cl,inactive
12,CCC(=O)OCCOc1ccccc1,inactive
13,N=C(N)S(=O)O,inactive
14,CC[C@@]1(c2ccccc2)NC(=O)N(C)C1=O,inactive
15,C=CCCCCCCCCCCCCCC,inactive
16,N#CC1(N)CCCCC1,inactive
17,CN(C)c1ccncc1,inactive
18,BrCCOc1ccccc1,inactive
19,O=C1CC2(CCCC2)CC(=O)N1CCNCC1COc2ccccc2O1 (stereo not given),inactive
20,CCOC(=O)c1ccc(N(C)C)cc1,inactive
21,N=C(N)N1CCc2ccccc2C1,inactive
22,C=CCN(CC=C)CC=C,inactive
23,CCCCN1C(=O)c2ccccc2C1=O,inactive
24,COc1cc(NS(=O)(=O)c2ccc(N)cc2)ncn1,inactive
25,NNC(=O)CCCCC(=O)NN,inactive

# Experiment: qHTS assay for small molecule disruptors of the mitochondrial membrane potential (AID 720635); further: potency means the concentration at half of the fitted maximal effect
# Settings: HepG2 mitochondrial membrane potential, Mito-MPS dye ratio; series mostly up to 83.2 µM
# Procedure, shortened: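 HepG2 cells (2,000/well) attached overnight at 37C, then took compound for 1 hr at 37C, 5% CO2. Mito-MPS dye was added for 30 min; fluorescence was read at 490/535 nm (monomers) and 540/590 nm (aggregates).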
row,Compound,Potency
1,CC/C=C/CCCCCCCCCCOC(C)=O,inactive
2,O=C(O)/C=C(\CC(=O)O)C(=O)O,inactive
3,CCOc1ccccc1OCCN[C@H](C)Cc1ccc(OC)c(S(N)(=O)=O)c1,24.8 µM (active)
4,CCCCCCCCCCCCCCBr,inactive
5,CCN1CCN(C(=O)N[C@@H](C(=O)N[C@@H]2C(=O)N3[C@@H]2SC(C)(C)[C@H]3C(=O)O)c2ccccc2)C(=O)C1=O,inactive
6,CCCCNCC,inactive
7,C/C(=N\O)c1ccc(OCC(=O)N2CCCCC2)cc1,inactive
8,CC/C=C\CCCCCCCCCCOC(C)=O,inactive
9,COCc1nnc(-c2ccc[n+]([O-])c2)n1-c1c(Cl)c(Cl)cc2[nH]c(=O)c(=O)[nH]c12,inactive
10,N=C(N)S(=O)O,inactive
11,CC(C)(C)C(=O)CCc1ccc(Cl)cc1,inactive
12,CCCCCCCCS(=O)(=O)O,inactive
13,CN(C)c1ccncc1,inactive
14,N=C(N)N1CCc2ccccc2C1,inactive

# Experiment: qHTS assay to test for compound auto fluorescence at 590 nm (red) in HepG2 cells (AID 720674)
# Settings: HepG2 autofluorescence, red 540/590 nm, 1 h; series mostly up to 91.3 µM
# Procedure, shortened: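 Rose Bengal sodium served as the red fluorophore standard. HepG2 monolayers (overnight attachment, MEM with 10% FBS) were exposed to test compounds for 1 hr at 37 C and read at Ex 540/Em 590 nm.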
Compound,outcome,"fluorescence, relative to Rose Bengal"
CC/C=C/CCCCCCCCCCOC(C)=O,inactive,
Cc1ccc(Br)cc1,inactive,
O=C(O)/C=C(\CC(=O)O)C(=O)O,inactive,
C=CCON/C(CCC)=C1\C(=O)CC(C)(C)C(C(=O)OC)=C1O,inactive,
CCOc1ccccc1OCCN[C@H](C)Cc1ccc(OC)c(S(N)(=O)=O)c1,inactive,
CCCCCCCCCCCCCCBr,inactive,
CCN1CCN(C(=O)N[C@@H](C(=O)N[C@@H]2C(=O)N3[C@@H]2SC(C)(C)[C@H]3C(=O)O)c2ccccc2)C(=O)C1=O,inactive,
CCCCNCC,inactive,
C[Si](C)(C)O[Si](O)(O)O,inactive,
O=C(CCBr)N1CCN(C(=O)CCBr)CC1,inactive,
Cc1ccccc1OCC(=O)O,inactive,
C/C(=N\O)c1ccc(OCC(=O)N2CCCCC2)cc1,inactive,
CC/C=C\CCCCCCCCCCOC(C)=O,inactive,
COCc1nnc(-c2ccc[n+]([O-])c2)n1-c1c(Cl)c(Cl)cc2[nH]c(=O)c(=O)[nH]c12,inactive,
CC1(C)S[C@@H]2[C@H](NC(=O)Cc3ccccc3)C(=O)N2[C@H]1C(=O)O (tested in a mixture with another compound),inactive,
CC1=C(O)C(=O)CO1,inactive,
CC(C)C(C)C,inactive,
O=C(O)Cc1c(Cl)ccc(Cl)c1Cl,inactive,

Compound,outcome,"fluorescence, relative to Rose Bengal"
CCC(=O)OCCOc1ccccc1,inactive,
N=C(N)S(=O)O,inactive,
CC(C)(C)C(=O)CCc1ccc(Cl)cc1,inactive,
CC[C@@]1(c2ccccc2)NC(=O)N(C)C1=O,inactive,
CCCCCCCCS(=O)(=O)O,inactive,
C=CCCCCCCCCCCCCCC,,-0.0589% [at 18.6 µM]
N#CC1(N)CCCCC1,inactive,
CN(C)c1ccncc1,inactive,
BrCCOc1ccccc1,inactive,
O=C1CC2(CCCC2)CC(=O)N1CCNCC1COc2ccccc2O1 (stereo not given),inactive,
CCOC(=O)c1ccc(N(C)C)cc1,inactive,
N=C(N)N1CCc2ccccc2C1,inactive,
CNC(C)=O,inactive,
C=CCN(CC=C)CC=C,inactive,
CCCCN1C(=O)c2ccccc2C1=O,inactive,
COc1cc(NS(=O)(=O)c2ccc(N)cc2)ncn1,,-0.434% [at 18.6 µM]
NNC(=O)CCCCC(=O)NN,inactive,

# Experiment: qHTS assay to test for compound auto fluorescence at 535 nm (green) in HepG2 cells (AID 720675)
# Settings: green autofluorescence 485/535 nm, 1 h; series mostly up to 91.3 µM
Compound,outcome,"fluorescence, % of fluorescein control"
CC/C=C/CCCCCCCCCCOC(C)=O,inactive,
Cc1ccc(Br)cc1,inactive,
O=C(O)/C=C(\CC(=O)O)C(=O)O,inactive,
C=CCON/C(CCC)=C1\C(=O)CC(C)(C)C(C(=O)OC)=C1O,inactive,
CCCCCCCCCCCCCCBr,inactive,
CCN1CCN(C(=O)N[C@@H](C(=O)N[C@@H]2C(=O)N3[C@@H]2SC(C)(C)[C@H]3C(=O)O)c2ccccc2)C(=O)C1=O,inactive,
CCCCNCC,inactive,
C[Si](C)(C)O[Si](O)(O)O,inactive,
O=C(CCBr)N1CCN(C(=O)CCBr)CC1,inactive,
Cc1ccccc1OCC(=O)O,inactive,
C/C(=N\O)c1ccc(OCC(=O)N2CCCCC2)cc1,inactive,
CC/C=C\CCCCCCCCCCOC(C)=O,inactive,
COCc1nnc(-c2ccc[n+]([O-])c2)n1-c1c(Cl)c(Cl)cc2[nH]c(=O)c(=O)[nH]c12,inactive,
CC1(C)S[C@@H]2[C@H](NC(=O)Cc3ccccc3)C(=O)N2[C@H]1C(=O)O (tested in a mixture with another compound),inactive,
CC1=C(O)C(=O)CO1,inactive,
CC(C)C(C)C,inactive,

Compound,outcome,"fluorescence, % of fluorescein control"
CCC(=O)OCCOc1ccccc1,inactive,
N=C(N)S(=O)O,inactive,
CC(C)(C)C(=O)CCc1ccc(Cl)cc1,inactive,
CC[C@@]1(c2ccccc2)NC(=O)N(C)C1=O,inactive,
CCCCCCCCS(=O)(=O)O,inactive,
C=CCCCCCCCCCCCCCC,,-0.0523% [at 18.6 µM]
N#CC1(N)CCCCC1,inactive,
CN(C)c1ccncc1,inactive,
BrCCOc1ccccc1,inactive,
N=C(N)N1CCc2ccccc2C1,inactive,
CNC(C)=O,inactive,
C=CCN(CC=C)CC=C,inactive,
CCCCN1C(=O)c2ccccc2C1=O,inactive,
COc1cc(NS(=O)(=O)c2ccc(N)cc2)ncn1,,0.0032% [at 18.6 µM]
NNC(=O)CCCCC(=O)NN,inactive,
